# Inconclusive results are not listed. The source made the active and inactive calls. How the source made its calls: active means hit-call score of the fitted dose curve at least 0.9, where 1 is the maximum; inconclusive means response in the unintended direction; inactive means score below 0.9.
# Key:
# [1] = target: human Thromboxane A2 Receptor (TXA2), TBXA2R (gene 6915) (UniProt P21731); test: NVS_GPCR_hTXA2: NovaScreen (NVS) G Protein-Coupled Receptor Assay for human Thromboxane A2 Receptor (TXA2) (AID 2283282);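 further: actives reduce bound radioligand signal relative to DMSO baseline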
# Sequence of human Thromboxane A2 Receptor (TXA2), TBXA2R (gene 6915) (P21731 whole entry, looked up): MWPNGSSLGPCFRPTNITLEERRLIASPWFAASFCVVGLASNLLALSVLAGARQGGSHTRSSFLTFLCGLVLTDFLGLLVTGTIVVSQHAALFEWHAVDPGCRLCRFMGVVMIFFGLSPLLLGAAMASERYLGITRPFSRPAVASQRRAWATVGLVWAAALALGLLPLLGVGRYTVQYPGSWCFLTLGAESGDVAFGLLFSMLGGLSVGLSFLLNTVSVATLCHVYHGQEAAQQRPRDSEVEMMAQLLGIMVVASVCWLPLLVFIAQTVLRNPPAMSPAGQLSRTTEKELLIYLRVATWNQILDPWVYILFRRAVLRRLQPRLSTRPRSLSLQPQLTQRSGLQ
# How it was run: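 Filter scintillation counting of bound radioligand, human platelet protein, 1 h exposure. Single-concentration duplicates (25 uM) first, concentration-response follow-up for actives. Binding loss scored against DMSO baseline.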
# [2] = target: human Purinergic Receptor P2Y, P2RY1 (gene 5028) (UniProt P47900); test: NVS_GPCR_hPY2: NovaScreen (NVS) G Protein-Coupled Receptor Assay for human Purinergic Receptor P2Y (AID 2283281)
# Sequence of human Purinergic Receptor P2Y, P2RY1 (gene 5028) (P47900 whole entry, looked up): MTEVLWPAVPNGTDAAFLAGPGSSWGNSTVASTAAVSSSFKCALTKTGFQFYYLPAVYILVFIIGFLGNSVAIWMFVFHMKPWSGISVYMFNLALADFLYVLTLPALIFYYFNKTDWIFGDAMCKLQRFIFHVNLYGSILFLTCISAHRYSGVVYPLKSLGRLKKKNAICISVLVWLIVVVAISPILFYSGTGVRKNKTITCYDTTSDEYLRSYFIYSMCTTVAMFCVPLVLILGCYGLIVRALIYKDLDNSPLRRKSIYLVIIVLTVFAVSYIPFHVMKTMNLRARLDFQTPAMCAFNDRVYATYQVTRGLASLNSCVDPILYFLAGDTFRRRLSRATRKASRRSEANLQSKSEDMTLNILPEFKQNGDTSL
# How it was run: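 Filtration scintillation readout of radioligand displacement on U937 extract, measured 1 h post-dosing. Single 25 uM duplicate screen, then singleton concentration series to 50 uM for chemicals passing threshold; DMSO as baseline.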
# [3] = target: rat Neonicotinoid receptor (NNR), Chrna7 (gene 25302) (UniProt Q05941); test: NVS_LGIC_rNNR_BungSens: NovaScreen (NVS) Ligand-Gated Ion Channel Assay for rat Neonicotinoid receptor (NNR) (AID 2283315)
# Sequence of rat Neonicotinoid receptor (NNR), Chrna7 (gene 25302) (Q05941 whole entry, looked up): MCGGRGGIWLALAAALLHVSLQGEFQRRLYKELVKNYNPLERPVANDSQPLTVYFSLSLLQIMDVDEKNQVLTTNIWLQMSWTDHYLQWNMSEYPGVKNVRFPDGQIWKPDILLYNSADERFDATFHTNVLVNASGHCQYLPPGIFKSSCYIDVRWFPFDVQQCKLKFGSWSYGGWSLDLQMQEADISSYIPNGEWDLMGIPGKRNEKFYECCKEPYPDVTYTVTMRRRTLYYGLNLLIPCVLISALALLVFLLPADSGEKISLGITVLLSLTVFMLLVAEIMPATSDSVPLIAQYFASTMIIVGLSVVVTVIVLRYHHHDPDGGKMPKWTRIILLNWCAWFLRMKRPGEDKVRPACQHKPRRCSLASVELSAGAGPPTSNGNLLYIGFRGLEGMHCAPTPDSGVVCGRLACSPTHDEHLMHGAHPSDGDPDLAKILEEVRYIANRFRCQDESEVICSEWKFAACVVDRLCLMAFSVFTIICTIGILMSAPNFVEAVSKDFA
# How it was run: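 Rat cortical membrane preparation incubated 2.5 h with tritiated or iodinated radioligand and test chemical. Bound radioactivity was filtered and counted by scintillation, and displacement was analysed against DMSO.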
# [4] = target: Sodium channel protein type 1 subunit alpha (Rattus norvegicus) (UniProt P04774); test: NVS_IC_rNaCh_site2: NovaScreen (NVS) Ion Channel Assay for rat Sodium Channel, Site 2 (NaCh) (AID 2283322);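 further: hit means loss of radioligand binding signal relative to DMSO so AC50 marks displacement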
# How it was run: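 Initial duplicate single-point testing at 25 uM, followed by concentration-response runs for actives. Binding of radioligand to rat forebrain membranes quantified after 1 h via filter-based radiodetection.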
# [5] = test system: guinea pig Atrionatriuretic Peptide Receptor A (ANPA), gene 100135578; test: NVS_GPCR_gANPA: NovaScreen (NVS) G Protein-Coupled Receptor Assay for guinea pig Atrionatriuretic Peptide Receptor A (ANPA) (AID 2283291)
# How it was run: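 Displacement of specific radioligand from guinea pig cerebellum membranes was read by scintillation after 1 h. A duplicate single-point screen at 25 uM was followed by a concentration series up to 50 uM, analysed relative to DMSO.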
# [6] = test system: 5-hydroxytryptamine receptor 2C (pig); test: NVS_GPCR_p5HT2C: NovaScreen (NVS) G Protein-Coupled Receptor Assay for pig Serotonin, 5-Hydroxytryptamine Receptor 2C (5HT2C) (AID 2283288)
# How it was run: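 Radioligand displacement on membranes from pig choroid plexus, detected by filter scintillation counting after 1 h. Tested first at a single 25 uM in duplicate, then in concentration-response for actives; DMSO served as baseline.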
# [7] = target: human Orphanin, Opioid Related Nociceptin Receptor 1 (ORL1), OPRL1 (gene 4987) (UniProt P41146); test: NVS_GPCR_hORL1: NovaScreen (NVS) G Protein-Coupled Receptor Assay for human Orphanin, Opioid Related Nociceptin Receptor 1 (ORL1) (AID 2283283)
# Sequence of human Orphanin, Opioid Related Nociceptin Receptor 1 (ORL1), OPRL1 (gene 4987) (P41146 whole entry, looked up): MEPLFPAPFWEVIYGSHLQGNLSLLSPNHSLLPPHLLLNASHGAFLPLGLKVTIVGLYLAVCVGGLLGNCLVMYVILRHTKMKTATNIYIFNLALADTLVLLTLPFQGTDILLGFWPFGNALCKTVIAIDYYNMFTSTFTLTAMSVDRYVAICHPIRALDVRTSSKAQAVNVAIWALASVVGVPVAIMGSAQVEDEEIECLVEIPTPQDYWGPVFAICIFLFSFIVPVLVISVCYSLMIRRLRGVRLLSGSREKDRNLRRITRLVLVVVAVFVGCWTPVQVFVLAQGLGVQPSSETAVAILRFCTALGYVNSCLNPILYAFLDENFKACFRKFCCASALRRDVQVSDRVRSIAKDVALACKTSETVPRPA
# How it was run: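 Cell-free binding using HEK293-derived receptor protein: radioligand displacement measured by filter scintillation 1 hour after dosing. Primary testing at 25 uM in duplicate, followed by singleton concentration series up to 50 uM; DMSO served as negative control.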
# [8] = test system: NCBI gene 24521; test: NVS_IC_rKATPCh: NovaScreen (NVS) Ion Channel Assay for rat Potassium Channel, ATP-Sensitive (KATPCh) (AID 2283319)
# How it was run: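 Primary duplicate screen at 25 uM, then singleton concentration series to 50 uM maximum, in a rat cortex membrane radioligand displacement assay. Binding measured by filtration and scintillation 2 h post-dose; DMSO baseline.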
# [9] = target: rat Adrenergic Receptor, Alpha 2 (Adra2), Non-selective Binding, Adra2a (gene 25083) (UniProt P22909); test: NVS_GPCR_rAdra2_NonSelective: NovaScreen (NVS) G Protein-Coupled Receptor Assay for rat Adrenergic Receptor, Alpha 2 (Adra2), Non-selective Binding (AID 2283299)
# Sequence of rat Adrenergic Receptor, Alpha 2 (Adra2), Non-selective Binding, Adra2a (gene 25083) (P22909 whole entry, looked up): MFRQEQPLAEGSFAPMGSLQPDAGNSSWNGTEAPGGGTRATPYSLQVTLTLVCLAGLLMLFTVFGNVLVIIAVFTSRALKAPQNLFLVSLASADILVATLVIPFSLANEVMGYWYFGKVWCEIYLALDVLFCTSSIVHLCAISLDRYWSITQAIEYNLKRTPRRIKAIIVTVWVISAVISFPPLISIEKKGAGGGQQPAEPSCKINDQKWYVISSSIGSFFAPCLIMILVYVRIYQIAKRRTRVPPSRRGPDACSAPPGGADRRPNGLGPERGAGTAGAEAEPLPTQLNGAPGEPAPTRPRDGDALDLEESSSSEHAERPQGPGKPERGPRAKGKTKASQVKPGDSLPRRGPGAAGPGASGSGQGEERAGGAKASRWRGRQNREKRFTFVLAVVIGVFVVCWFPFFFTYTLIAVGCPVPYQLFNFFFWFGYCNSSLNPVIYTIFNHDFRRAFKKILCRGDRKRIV
# How it was run: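 Filter-based scintillation counting of radioligand binding to rat cortical membrane receptors, measured 1.25 hours post-dosing; loss of signal versus DMSO indicates displacement. Initial single-concentration duplicate at 25 uM, then concentration series.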
# [10] = target: rat Opioid Receptor, Non-selective Sodium (Na+) Binding, Oprm1 (gene 25601) (UniProt P33535); test: NVS_GPCR_rOpiate_NonSelectiveNa: NovaScreen (NVS) G Protein-Coupled Receptor Assay for rat Opioid Receptor, Non-selective Sodium (Na+) Binding (AID 2283311)
# Sequence of rat Opioid Receptor, Non-selective Sodium (Na+) Binding, Oprm1 (gene 25601) (P33535 whole entry, looked up): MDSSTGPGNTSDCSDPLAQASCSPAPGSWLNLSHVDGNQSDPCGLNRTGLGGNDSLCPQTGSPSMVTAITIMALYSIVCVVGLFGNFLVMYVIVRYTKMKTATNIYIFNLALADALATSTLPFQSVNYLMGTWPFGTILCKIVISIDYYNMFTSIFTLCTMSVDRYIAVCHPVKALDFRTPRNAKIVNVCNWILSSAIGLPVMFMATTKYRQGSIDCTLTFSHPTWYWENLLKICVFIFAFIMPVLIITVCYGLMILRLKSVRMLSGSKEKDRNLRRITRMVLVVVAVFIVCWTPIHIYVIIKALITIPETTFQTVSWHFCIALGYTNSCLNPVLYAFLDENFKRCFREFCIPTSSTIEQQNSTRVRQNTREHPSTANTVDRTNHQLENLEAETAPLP
# How it was run: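 Filtration radioligand binding on rat forebrain membrane preparations, read 1.5 h after dosing. Single-concentration 25 µM primary screen in duplicate, followed by singleton concentration series to 50 µM max for actives; DMSO baseline.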
# [11] = target: bovine Gamma-Aminobutyric Acid Type A Receptor BDZ, alpha 1 site (GABARa1), GABRA1 (gene 780973) (UniProt P08219); test: NVS_LGIC_bGABARa1: NovaScreen (NVS) Ligand-Gated Ion Channel Assay for bovine Gamma-Aminobutyric Acid Type A Receptor BDZ, alpha 1 site (GABARa1) (AID 2283321)
# Sequence of bovine Gamma-Aminobutyric Acid Type A Receptor BDZ, alpha 1 site (GABARa1), GABRA1 (gene 780973) (P08219 whole entry, looked up): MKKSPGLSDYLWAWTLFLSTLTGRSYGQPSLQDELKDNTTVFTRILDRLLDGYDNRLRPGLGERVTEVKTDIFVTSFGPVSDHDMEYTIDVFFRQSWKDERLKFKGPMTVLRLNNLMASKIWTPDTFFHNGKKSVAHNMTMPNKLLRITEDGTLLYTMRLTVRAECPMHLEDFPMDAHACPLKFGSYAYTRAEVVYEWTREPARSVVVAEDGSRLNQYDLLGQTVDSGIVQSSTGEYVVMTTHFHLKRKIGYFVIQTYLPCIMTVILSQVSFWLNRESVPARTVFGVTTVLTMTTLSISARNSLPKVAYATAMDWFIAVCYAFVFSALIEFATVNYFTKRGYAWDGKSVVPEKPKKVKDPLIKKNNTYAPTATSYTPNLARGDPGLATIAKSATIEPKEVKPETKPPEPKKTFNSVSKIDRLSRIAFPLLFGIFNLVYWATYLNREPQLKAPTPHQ
# How it was run: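 Bovine cortex membrane preparation, benzodiazepine site on GABA-A alpha1; specific radioligand displacement read after 0.75 h by filtration and scintillation. Screen at 25 uM, then singleton titrations up to 50 uM; DMSO baseline.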
# [12] = target: Adra2b (gene 24174) (UniProt P19328); test: NVS_GPCR_rmAdra2B: NovaScreen (NVS) G Protein-Coupled Receptor Assay for hybird cells Adrenergic, Alpha 2B Receptor (Adra2B) (AID 2283306)
# Sequence of Adra2b (gene 24174) (P19328 whole entry, looked up): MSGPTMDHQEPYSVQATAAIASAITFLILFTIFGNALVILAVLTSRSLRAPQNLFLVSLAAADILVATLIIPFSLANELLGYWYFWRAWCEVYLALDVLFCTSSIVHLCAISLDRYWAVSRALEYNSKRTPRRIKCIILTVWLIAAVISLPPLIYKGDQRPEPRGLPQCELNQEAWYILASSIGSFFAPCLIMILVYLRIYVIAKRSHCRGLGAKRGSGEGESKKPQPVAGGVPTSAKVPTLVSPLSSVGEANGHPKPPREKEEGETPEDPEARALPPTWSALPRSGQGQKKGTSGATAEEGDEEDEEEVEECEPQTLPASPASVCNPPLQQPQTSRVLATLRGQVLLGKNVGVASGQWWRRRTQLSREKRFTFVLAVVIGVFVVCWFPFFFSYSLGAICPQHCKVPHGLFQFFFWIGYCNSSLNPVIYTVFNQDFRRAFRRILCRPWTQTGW
# How it was run: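 Compounds screened first at 25 uM in duplicate, with actives followed up in concentration-response; specific radioligand displacement from hybrid neuroglioma/blastoma cell membrane preparations measured by filter scintillation counting after 1 h, normalized to DMSO.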
# [13] = target: rat Gamma-Aminobutyric Acid Type B Receptor (GABBR), Gabbr1 (gene 81657) (UniProt Q9Z0U4); test: NVS_GPCR_rGABBR: NovaScreen (NVS) G Protein-Coupled Receptor Assay for rat Gamma-Aminobutyric Acid Type B Receptor (GABBR) (AID 2283301)
# Sequence of rat Gamma-Aminobutyric Acid Type B Receptor (GABBR), Gabbr1 (gene 81657) (Q9Z0U4 whole entry, looked up): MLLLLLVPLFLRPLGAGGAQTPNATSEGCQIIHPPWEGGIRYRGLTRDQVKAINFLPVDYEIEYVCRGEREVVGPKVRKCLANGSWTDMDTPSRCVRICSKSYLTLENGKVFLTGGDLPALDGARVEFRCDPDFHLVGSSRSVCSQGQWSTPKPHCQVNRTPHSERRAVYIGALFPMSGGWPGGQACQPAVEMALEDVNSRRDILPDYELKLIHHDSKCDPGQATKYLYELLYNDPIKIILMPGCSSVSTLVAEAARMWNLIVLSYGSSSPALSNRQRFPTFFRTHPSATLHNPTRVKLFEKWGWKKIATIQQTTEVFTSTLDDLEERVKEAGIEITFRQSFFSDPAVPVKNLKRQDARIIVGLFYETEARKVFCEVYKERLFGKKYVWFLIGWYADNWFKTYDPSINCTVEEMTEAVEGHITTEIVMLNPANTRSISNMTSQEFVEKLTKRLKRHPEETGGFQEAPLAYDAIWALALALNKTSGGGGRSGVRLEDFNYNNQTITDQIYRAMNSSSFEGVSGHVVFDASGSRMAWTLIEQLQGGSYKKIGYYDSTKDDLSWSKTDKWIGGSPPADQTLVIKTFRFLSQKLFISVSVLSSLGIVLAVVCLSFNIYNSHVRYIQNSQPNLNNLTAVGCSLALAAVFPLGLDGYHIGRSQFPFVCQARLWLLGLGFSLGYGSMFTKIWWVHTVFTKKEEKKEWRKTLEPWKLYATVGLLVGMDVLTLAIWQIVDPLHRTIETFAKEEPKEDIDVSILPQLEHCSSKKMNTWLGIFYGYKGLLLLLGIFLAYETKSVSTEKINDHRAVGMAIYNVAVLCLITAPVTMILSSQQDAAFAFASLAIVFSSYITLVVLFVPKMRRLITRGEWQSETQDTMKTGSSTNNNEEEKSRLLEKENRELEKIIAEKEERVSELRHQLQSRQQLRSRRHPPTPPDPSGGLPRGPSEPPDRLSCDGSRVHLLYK
# How it was run: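 Rat cortical membrane preparation, competitive radioligand binding for 1 h with filtration and scintillation readout. Actives from duplicate single-point 25 uM screening proceeded to concentration series with 50 uM top concentration.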
# [14] = target: rat Adrenergic, Alpha 1, Non-selective Receptor (Adra1), Adra1a (gene 29412) (UniProt P43140); test: NVS_GPCR_rAdra1_NonSelective: NovaScreen (NVS) G Protein-Coupled Receptor Assay for rat Adrenergic, Alpha 1, Non-selective Receptor (Adra1) (AID 2283289)
# How it was run: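 Chemicals first screened in duplicate at 25 uM, then actives tested in concentration series up to 50 uM. Binding measured as displacement of radioligand from rat forebrain membrane receptors, 1 h, filtration with scintillation readout; DMSO baseline.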
# [15] = target: mouse Cholecystokinin, CCK2 Receptor (CCKB), Cckbr (gene 12426) (UniProt P56481); test: NVS_GPCR_mCKKBCentral: NovaScreen (NVS) G Protein-Coupled Receptor Assay for mouse Cholecystokinin, CCK2 Receptor (CCKB) (AID 2283293)
# Sequence of mouse Cholecystokinin, CCK2 Receptor (CCKB), Cckbr (gene 12426) (P56481 whole entry, looked up): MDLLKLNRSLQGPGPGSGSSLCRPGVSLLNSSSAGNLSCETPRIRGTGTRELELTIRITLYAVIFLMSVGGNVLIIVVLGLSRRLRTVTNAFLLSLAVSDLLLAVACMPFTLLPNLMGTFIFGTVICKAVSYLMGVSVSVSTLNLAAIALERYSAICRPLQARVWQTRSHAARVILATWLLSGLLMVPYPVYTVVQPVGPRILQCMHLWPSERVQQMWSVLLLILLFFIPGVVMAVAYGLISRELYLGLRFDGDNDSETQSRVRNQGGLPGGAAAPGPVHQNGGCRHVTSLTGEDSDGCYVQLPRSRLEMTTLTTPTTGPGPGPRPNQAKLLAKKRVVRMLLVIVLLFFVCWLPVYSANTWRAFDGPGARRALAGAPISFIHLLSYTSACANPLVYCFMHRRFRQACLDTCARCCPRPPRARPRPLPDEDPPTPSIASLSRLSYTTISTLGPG
# How it was run: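 Mouse forebrain membrane preparation incubated 2 h with chemical and radioligand; bound radioactivity counted after filtration. Single-concentration duplicate screen at 25 uM, then concentration series to 50 uM max for hits, DMSO as baseline.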
# [16] = test system: rat Adrenergic, Alpha 1B Receptor (Adra1B), gene 24173; test: NVS_GPCR_rAdra1B: NovaScreen (NVS) G Protein-Coupled Receptor Assay for rat Adrenergic, Alpha 1B Receptor (Adra1B) (AID 2283297)
# How it was run: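 Filter-binding radioligand competition on membranes from rat liver, read after 1 h by scintillation counting. Single-concentration duplicate screen at 25 uM, followed by concentration-response on actives, normalised to DMSO.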
# [17] = target: rat Neurotensin Receptor (NTS), Ntsr1 (gene 366274) (UniProt P20789); test: NVS_GPCR_rNTS: NovaScreen (NVS) G Protein-Coupled Receptor Assay for rat Neurotensin Receptor (NTS) (AID 2283308)
# How it was run: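 Single-point duplicates at 25 uM, then concentration series to 50 uM max for hits, measured radioligand displacement on rat forebrain membrane preparations. Bound label counted by filtration scintillation at 1 h; signal loss relative to DMSO fitted.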
# [18] = target: rat Serotonin, 5-Hydroxytryptamine Receptor (5HT), Non-Selective Binding, Htr1a (gene 24473) (UniProt P19327); test: NVS_GPCR_r5HT_NonSelective: NovaScreen (NVS) G Protein-Coupled Receptor Assay for rat Serotonin, 5-Hydroxytryptamine Receptor (5HT), Non-Selective Binding (AID 2283295)
# How it was run: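 Rat cortex membrane preparation incubated 1 h with radioligand and test chemical; bound radioactivity counted after filtration. Screening began in duplicate at 25 uM with concentration-series follow-up; fitting relative to DMSO.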
smiles,measurement,setting,value
C/C(=N\NC(=O)Nc1cc(F)cc(F)c1)c1ncccc1C(=O)O,outcome,[1],inactive
O=c1ssc(Cl)c1Cl,outcome,[2],inactive
Cc1cc(C)c(C(=O)P(=O)(c2ccccc2)c2ccccc2)c(C)c1,outcome,[3],inactive
same,outcome,[4],inactive
O=[N+]([O-])c1ccccc1,outcome,[5],inactive
Cc1ccc(O)cc1C,AC50,[6],21.1 µM (active)
Oc1ccc(I)cc1,AC50,[4],7.01 µM (active)
CC1(C)CN=C(NN=C(/C=C/c2ccc(C(F)(F)F)cc2)/C=C/c2ccc(C(F)(F)F)cc2)NC1,AC50,[7],37.2 µM (active)
Cc1ccc2c(c1N)C(=O)c1ccccc1C2=O,outcome,[1],inactive
N#Cc1c(-c2ccc(Cl)cc2)[nH]c(C(F)(F)F)c1Br,AC50,[1],4.66 µM (active)
CC(=O)c1ccc(-c2ccccc2)cc1,outcome,[1],inactive
OCC1CO1 (stereo not drawn),outcome,[8],inactive
CCCCC(CC)COP(=O)(Oc1ccccc1)Oc1ccccc1 (stereo not drawn),outcome,[9],inactive
Nc1cc2c3c(c1)C(c1ccccc1)=N[C@@H](NC(=O)c1cccnc1)C(=O)N3CC2,outcome,[10],inactive
same,outcome,[3],inactive
same,outcome,[11],inactive
CCCCOCCOP(=O)(OCCOCCCC)OCCOCCCC,outcome,[4],inactive
O=P(Oc1ccccc1)(Oc1ccccc1)Oc1ccccc1,outcome,[12],inactive
CCC1(c2ccccc2)C(=O)N=C(O)NC1=O (stereo not drawn),outcome,[13],inactive
same,outcome,[11],inactive
c1ccc2c(c1)Nc1ccccc1S2,outcome,[6],inactive
same,outcome,[14],inactive
CCC(C)(C)c1ccc(O)cc1,outcome,[15],inactive
same,AC50,[4],41.5 µM (active)
CCCCN(CCCC)SN(C)C(=O)Oc1cccc2c1OC(C)(C)C2,outcome,[16],inactive
same,outcome,[17],inactive
CC(C)Nc1ccc(Nc2ccccc2)cc1,AC50,[9],25 µM (active)
Cc1ccc([N+](=O)[O-])cc1C,outcome,[18],inactive
